# Source: the supplement of paper PMC6555819
# Tested on: VDR:RXRa (NR concentration 270 nM, RXRa partner concentration 90 nM)
# Test: PBM binding z-score (relative to random genomic background probes); higher = stronger binding; sequences stand for … in GC…GCGATTGACAGCGTAGAATGAAGG
# Method: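 Protein-binding microarray (Agilent 4x180K custom design, double-stranded 60-nt probes: 5' GC cap, 34-nt variable region, 24-nt constant primer region; full probe sequence given). Purified or IVT nuclear receptor:RXRα heterodimers (3:1 NR:RXRα, mostly 270:90 nM) or homodimers were incubated for 1 h in PBS with 2% milk and no ligand, then detected with Alexa488 antibodies. Fluorescence from o1-orientation probes (~5 replicates averaged) was converted to z-scores against 500 random hg19 background probes. Variable regions are seed direct-repeat (DR0–DR5) sites, all their single-nucleotide variants and half-site ablations.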
row,Sequence,PBM binding z-score
1,CCGGACAGGTGAGAAGGTAACTCAGCCTCGATTA,-0.403
2,CTCGAAAGGTCGGTTGAGGCGAGTATACGGATAA,0.809
3,CGAACCAGGTCAGAACAGGACAGTGAAGGATGAT,1.44
4,AATCGGAGGACAAAGGTCAGAGCTACGCCAGTGA,3.23
5,ACAGACAGGTGATGAAGGTTACTCAGGCTATCAT,1.64
6,CGTCGAAGGTCAAGGTCAGTGAAAGAGACTCGAA,4.25
7,ACTTGCGGGTCAACGAGGTTATAGCACGCGTATA,7.55
8,CCTTACGGGTCACTGACAGGTAATAGCATTTGGA,3.17
9,CCTAGTTGGTCAGGAGGTCATACACCGGATATGA,3.75
10,TCTTGTAGATCAACAGGAGGTTAAGTAAGATCGA,0.844
11,TCAGACAGGTGAAGGTATCTCAGGTACGCAGTCG,0.814
12,GCAAACAGGTGAAACGCAGGTAACTCAGGGTGGC,-0.424
13,GGAACGAGCGCATTCGAGTTGATAGCATGGCGAT,-0.761
14,CCTATTAGTTGAACATAAGGGCAACCGAAGCTCG,0.603
15,AGAACTAGGGCACGCTGAGTTGATAGCAGAGTAG,0.303
16,TCTAGTTGGTCACGGAGGTCACTCACGACGGGTA,5.6
17,ACTATTAGTTTACTTAGGGCAACCGATACGACGC,0.639
18,CTCGAAAGGTCGTGTTCAGGTGAGTATACCAAAC,3.35
19,CCTTGCGGGTCACTCCAGGTTATAGCATCGGAGT,3.51
20,CCTATTAGTTCACCATAAGGGCAACCGAAGCTCG,2.6

row,Sequence,PBM binding z-score
1,TCTTGTAGATCAGCAGGTTGAGAAAGCTGGCCAA,0.543
2,CGAACTAGGTCATCCAGGACAGGGAATACATTGA,4.1
3,GGAACGAGGGCATTCGAGTTGATAGTATGGCGAT,4.13
4,GCTGCTAGGTCAGGTTGGTAAGCTAACGGGTACG,0.241
5,ATAGGTAGGTTAAGGGTCATTCAGGTTGGTTCGC,5.65
6,ACTAGTTGGTCAGCTGAGGCCACACACAATTCGG,0.307
7,CCTAGCAGGCCAAACTGGGTCACTCAAGGCTTGA,0.616
8,CCTAGCAGGCAAATCTGGGTCACTCAAGGCTTGA,0.335
9,ATATGTAGGTTATCGGGTCATTCTGTTTGCGCAT,3.82
10,CCTTACGGGTCAAGGTTATAGAACGGGTGGTACG,3.42
11,ACTATTAGTTGACTTATGGCAACCGATACGACGC,0.458
12,GCAACTGGGGCAAAGCAGGTTACCATAAGGTTGG,0.361
13,CCGACTGGGGCATCAGGTTACCATAAGCCAGCCC,-0.451
14,TCATATAGGTAAACGGGTGAAAGTCCGTAAGTTA,1.16
15,AGTCAAAGTTCATCTAGGTAACGGAAGATATGCT,4.95
16,GTACCAAGGTCAATAGGTCGTTGATGAGTAGGCG,4.69
17,TTACCAAGGTGAAAGGTCGTTTATGCACGCCTTG,3.32
18,CTCGACAGGTCGGTTGAGGTGAGTATACGGATAA,0.149
19,CCTACTGGGCCACGAACGGTCATTGATTCAGTGA,-0.227
20,TCTTGTAGATCAGCAGGTTAAGATAGCTGGCCAA,0.44
